The record followed here is the supplement of paper PMC6555819.

This test has as its system VDR:RXRa (NR concentration 270 nM, RXRa partner concentration 90 nM). Description: PBM binding z-score (relative to random genomic background probes); higher = stronger binding; sequences stand for … in GC…GCGATTGACAGCGTAGAATGAAGG
How it is done:
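Protein-binding microarray (Agilent 4x180K custom design, double-stranded 60-nt probes: 5' GC cap, 34-nt variable region, 24-nt constant primer region; full probe sequence given). Purified or IVT nuclear receptor:RXRα heterodimers (3:1 NR:RXRα, mostly 270:90 nM) or homodimers were incubated for 1 h in PBS with 2% milk and no ligand, then detected with Alexa488 antibodies. Fluorescence from o1-orientation probes (~5 replicates averaged) was converted to z-scores against 500 random hg19 background probes. Variable regions are seed direct-repeat (DR0–DR5) sites, all their single-nucleotide variants and half-site ablations.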
Consider ACTAGGTGGTCAGCTGAGGTCACACACAATTCGG, for which the PBM binding z-score was 4.54.

In turn, CGAACTAGGTCAAAGGACAGTGCAAGGCGACGTA registered a PBM binding z-score of 1.68.

ATCGAAAGGTCGTGAGGTGTGTATACAGAAAGGC came in with a PBM binding z-score of 4.55.

Sequence AGTCAAAGTTCAGCACGAGGTAACGTAAAGCACG displayed a PBM binding z-score of 3.25.

Sequence CCGAGTAGGTTACGAGGGGGGATTCAGTGCGAAT returned a PBM binding z-score of 3.17.

With ATATGTAGGTTAGGGTCATGCAGAAAGTAGGGAA, the PBM binding z-score worked out at 4.36.

Sequence CGAACTAGGTCACCGGGACAGTGAAGAGGTTGGA displayed a PBM binding z-score of 2.52.

As to ACTTACGGGTCAAGGAGGTTATAGCACGCGTATA, the PBM binding z-score stood at 6.7.

For the sequence ATATGTAGGTTAGGGTCATTCAAAAAGTAGGGAA, the PBM binding z-score stood at 4.58.

CAAACTAGGTCACAGAGGACAAAGTCCGTGCGTA had a PBM binding z-score of 6.52.

Sequence GCTTACGGGTCAAAGGTTACAGCATGAATAGAAT had a PBM binding z-score of 5.69.

CCTTACAGGTCACGAGGTTATAGCACGACGAGCG: the PBM binding z-score came to 5.04.

As to TTACCAAAGTGAAAGGTCGTTGATGCACGCCTTG, the PBM binding z-score amounted to 1.86.

For the sequence CGACCTAGGTCAAAGGACAGTGAAAGGCGACGTA, the PBM binding z-score turned out to be 2.05.

As for TATACAGGGTCAAAGGGCAGAGTACGAATGTCGA, the PBM binding z-score amounted to 5.43.

Sequence TCATATAGGTGAAAGGTGAAAGTCGGTGTGGTAA displayed a PBM binding z-score of 2.12.

ATATGCAGGTTATCGGGTCATTCAGTTTGCGCAT yielded a PBM binding z-score of 5.27.

In the case of AGTCAAATTTCATCTAGGTAACGTAAGATATGCT, the PBM binding z-score is 0.0583.

TCTCGGAGGACACGAAGGTCAGCGCTTTCCAGAG showed a PBM binding z-score of 2.35.

Sequence CGACCTAGGTCACCAGGACAGTGAAGAGGTTGGA returned a PBM binding z-score of 2.68.

As for CGAACTAGGTCAAAGCACAGTGAAAGGCGACGTA, the PBM binding z-score was 1.2.

For ATATGTAGGTTAAGGGTCATGCAGGTTGGTTCGC, the PBM binding z-score turned out to be 5.46.

Turning to CTATGTAGGTTAAGGGGGTCATTCTGTTTGAAAG, the PBM binding z-score turned out to be 7.27.

As for GCATATAGGTAATTCAAGGTGAAAGTCCGATTGT, the PBM binding z-score is 0.627.

Turning to CGAACTAGGTCAAAGGATAGTGAAAGGCGACGTA, the PBM binding z-score stood at 1.12.

Sequence CCGAGTAGTTTACGAGGGGGCATTCAGTGCGAAT gave a PBM binding z-score of 4.03.

For the sequence TCGAGTAGGATACGGGGGCATTCAGGGATGAAGA, the PBM binding z-score was determined as 2.49.

The sequence TCGAGTAGGTTACGTGGGCATTCAGGGATGAAGA showed a PBM binding z-score of 0.00981.

TCGAGTAGGTTACGGGGGTATTCAGGGATGAAGA registered a PBM binding z-score of 2.64.

CCGAGTAGGTTATGAGGGGGCATTCAGTGCGAAT returned a PBM binding z-score of 5.25.

For the sequence GCTAGTTGGTCAGTAAATGGTCACACACCGGTCG, the PBM binding z-score is -0.166.

On to AGTGAAAGTTCAGGACGAGGTAACGTAAAGCACG, for which the PBM binding z-score was determined as 2.81.

Take TCGAGTAGGTTACGCGGGCATTCAGGGATGAAGA: the PBM binding z-score was -0.157.

TCGAGTAGGTTACGGGGCCATTCAGGGATGAAGA registered a PBM binding z-score of 1.26.

In turn, AGAATGAGGTTACCAGAGATCAGGGAAACGCTTG had a PBM binding z-score of 1.72.

Sequence CCTTACGGGTCACTCCAGGTTCTAGCATCGGAGT displayed a PBM binding z-score of 3.59.

Take AGTCAAAGGTCAGGACGAGGTAACGTAAAGCACG: the PBM binding z-score came out at 4.83.

For TCGAGAAGGTTACGGGGGCATTCAGGGATGAAGA, the PBM binding z-score was 4.82.

As for GGAACTAGGGCAAAGTTGATAGCATCTGTCGACG, the PBM binding z-score was -0.0768.

Sequence CGTCAAAGTTCAAGCTAACGTAACAGAAAGCAGC displayed a PBM binding z-score of 4.18.
